Compound activity: PubChem BioAssay, The Scripps Research Institute Molecular Screening Center
A selection: hits, their analogues and other compounds. The true share with any hit is near 4.1%.
hcDAF12 agonist = H. contortus DAF-12 nuclear receptor activators, primary screen, cell-based, luminescence, HEK293, lit1-tk-luc reporter; HEK293 hcDAF-12 lit1-tk-luc reporter; 0% DMSO, 100% Δ7-dafachronic acid; activation, % at 6.8 µM; 370,000 tested, 1.4% active;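 active means activation above the mean of all tested compounds plus 3 SD, cut at about 5.5% in these data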;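 further: 100% = response to 3 µM Δ7-dafachronic acid high control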
DAX1 inh-1 = DAX1 (NR0B1) inhibitors, primary screen, cell-based, HEK293, Gal4-DAX1, luciferase luminescence; inhibition, % at 6.75 µM; 340,000 tested, 0.99% active; Nuclear receptor subfamily 0 group B member 1 (Homo sapiens), P51843; HEK293 Gal4-DAX1 luciferase reporter;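 active means inhibition above the mean over all tested compounds plus 3 SD, cut at about 4.2% in these data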;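 further: 0% = DAX1-transfected cells with DMSO and 100% = empty-vector control cells with DMSO; inhibition shows as a rise in luminescence from relieved DAX1 repression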
Target sequence (P51843 207-470 limits assumed): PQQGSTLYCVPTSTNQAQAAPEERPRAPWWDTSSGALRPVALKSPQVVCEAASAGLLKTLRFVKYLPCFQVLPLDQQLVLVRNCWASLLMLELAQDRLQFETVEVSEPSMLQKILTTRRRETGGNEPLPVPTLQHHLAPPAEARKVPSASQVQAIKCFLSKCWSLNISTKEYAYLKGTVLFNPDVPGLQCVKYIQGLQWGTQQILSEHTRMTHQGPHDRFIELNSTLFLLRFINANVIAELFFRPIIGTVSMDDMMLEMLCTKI
ssDAF12 agonist = S. stercoralis DAF-12 nuclear receptor activators, primary screen, cell-based, luminescence, HEK293, GRIP1 co-expression, lit1-tk-luc. Nuclear hormone receptor DAF-12 (Strongyloides stercoralis). HEK293 ssDAF-12/GRIP1 lit1-tk-luc reporter; % of 3 µM dafachronic acid response. activation, % at 6.8 µM. 370,000 tested, 1% active. AID 652126, 2013;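 active means activation above the mean over all tested compounds plus 3 SD, cut at about 0.9% in these data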;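 further: 0% = DMSO-only wells and 100% = 3 µM delta7-dafachronic acid wells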
DAX1 inh-2 = DAX1 (NR0B1) inhibitors on StAR promoter, primary screen, cell-based, luminescence, SF-1 (NR5A1), full-length DAX-1. inhibition, % at 6.8 µM. HEK293T StAR-luciferase reporter, SF-1/DAX-1 repression relief. 370,000 tested, 1.1% active. AID 652010, 2013;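 active means inhibition above the mean over all tested compounds plus 3 SD, cut at about 3.6% in these data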;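 further: 0% = DAX-1 cells with DMSO and 100% = cells lacking DAX-1 with DMSO; higher inhibition means more luminescence from relief of DAX-1 repression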
hgDAF-12 ag = H. glycines DAF-12 receptor agonists, primary screen, cell-based, luminescence, HEK293, GAL4 fusion, UAS-luciferase. Nuclear hormone receptor DAF-12 (Heterodera glycines), GAL4 fusion. HEK293 GAL4-hgDAF12 UAS-luciferase reporter, agonist luminescence; normalized to butyrate control. activation, % at 6.8 µM. 370,000 tested, 1.8% active. AID 687014, 2013;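 active means activation above a cutoff set at the mean of all screened compounds plus 3 SD, cut at about 10% in these data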;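 further: 0% = DMSO wells and 100% = sodium butyrate wells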
The depositor's hits bear a star; nt = not tested or not shown.

SMILES	hcDAF12 agonist	DAX1 inh-1	ssDAF12 agonist	DAX1 inh-2	hgDAF-12 ag
O=C1c2ccccc2NC(c2cccs2)N1O (centres undefined)	0.7	5.7*	-0.6	3.7*	0.5
CNc1ccccc1/C(O)=C(\C#N)C(=O)NCc1cccs1	-0.7	nt	-0.8	-2.5	2.6
O=[N+]([O-])c1ccc(C2=NN(c3ccccc3)C(c3ccco3)C2)cc1 (centres undefined)	0.0	6.4*	-0.3	0.2	4.3
COc1ccc(N2CCN(c3cnc4ccccc4n3)CC2)cc1	-0.3	0.1	-0.5	1.3	11.1*
Cn1nc(N)c2ncc(-c3ccc(Cl)cc3)nc21	0.8	3.6	-0.5	1.0	11.2*
CCOC(=O)NC(=O)CSc1nc(-c2ccc(C)c(C)c2)cn1-c1ccccc1	5.7*	0.8	-0.5	1.8	10.0
CCOC(=O)Nc1ccc(S(=O)(=O)N2CCC(c3nc4ccccc4[nH]3)CC2)cc1	-0.7	1.3	-1.4	-1.2	-1.3
C[C@H](CO)N1C[C@H](C)[C@@H](CN(C)S(=O)(=O)c2cccs2)Oc2ccc(NS(=O)(=O)c3ccccc3)cc2C1=O	-2.6	0.3	-1.1	-0.6	-3.1
CCOC(=O)[C@]12CCCCC/C=C\1N(CCc1ccc(Cl)cc1)C(=O)[C@H]2CC(=O)N1CCOCC1	-1.3	nt	-1.9	-1.4	-1.9
CCC1=C(NCc2ccccc2)COC1=O	0.7	4.3*	-1.6	0.8	-1.5
CCOC(=O)Cc1csc(NC(=O)c2cnc3sc(C)cn3c2=O)n1	6.3*	1.0	-0.2	1.1	6.4
Cc1cc(C)cc(OCC(=O)N2N=C(C(F)(F)F)CC2(O)C(C)(C)C)c1 (centres undefined)	-1.4	-0.3	-1.5	-0.9	-1.1
CC(=O)c1ccc(OCCCC(=O)Nc2ccc3c(c2)OCCO3)cc1	-1.3	0.1	-1.3	-2.5	0.7
C[C@H](O)[C@@H]1CN2CCc3ccc(-c4ccc5c(c4)OCO5)cc3[C@@H]2C[C@@H]1N(C)C(=O)c1ccco1	-0.6	nt	-1.0	0.2	-0.4
COCCNC(=O)C(=O)NNC(=O)c1ccccc1OC	4.2	-0.5	1.5*	0.5	3.3
CCc1ccccc1NC(=O)NC1CCCCC1	-0.8	0.7	-0.6	0.2	1.3
Cc1cc(NC(=O)c2ccc(NS(=O)(=O)c3ccc(F)cc3)cc2)no1	-2.1	nt	-1.6	-0.8	-1.1
CC(=O)c1ccc(S(=O)(=O)NCC2CCN(C(=O)C(=O)c3cc4ccccc4o3)CC2)cc1	1.6	nt	-1.4	-1.3	0.0
COc1ccc2nc(/N=C/c3c(C)[nH]n(-c4ccc(C)cc4)c3=O)sc2c1	5.6*	0.0	0.1	1.7	5.4
Cc1csc2ncc(C(=O)Nc3cccc(C(F)(F)F)c3)c(=O)n12	0.9	0.8	-1.1	1.4	1.1
COc1ccc(N2CCCN(CC(=O)Nc3ccc(Cl)c(Cl)c3)CC2)cc1	0.1	nt	-1.2	0.2	-1.8
O=C1C2CCCN2C(c2ccccc2)N1c1cccc(Cl)c1 (centres undefined)	0.4	1.1	-1.1	-0.2	0.9
Cc1nc(N2CCOCC2)nc(N2CCC(C)CC2)c1[N+](=O)[O-]	-3.3	2.3	-1.7	-0.1	0.7
Cc1ccc(Cc2nc(-c3ccccn3)no2)cc1	3.3	2.0	0.1	2.9	12.8*
Cc1ccc(N/C=C/c2onc(C)c2[N+](=O)[O-])cc1	4.2	5.6*	-1.0	2.4	10.0
SMILES	hcDAF12 agonist	DAX1 inh-1	ssDAF12 agonist	DAX1 inh-2	hgDAF-12 ag
O=C(CN(Cc1ccccc1)C(=O)CCC(=O)Nc1nccs1)NCc1ccc(F)cc1	-0.1	1.3	-0.9	0.4	-1.7
Cc1ccc(S(=O)(=O)NCc2cn3c(C)csc3n2)cc1	-1.3	-0.1	-1.5	-0.4	-0.7
N#Cc1ccccc1NC(=O)COC(=O)c1cccs1	0.9	0.0	-0.6	-0.4	-2.7
COc1ccc(OC(=O)c2cnn(-c3ccccc3)c2C)cc1	2.6	1.9	0.5	2.5	12.8*
CCOc1ccc(CC(=O)C2C(=O)CC(C)(C)CC2=O)cc1OCC	0.0	4.4*	-0.1	0.6	-0.7
O=C1c2ccccc2C(c2nnnn2-c2ccc3c(c2)OCCO3)N1CCc1ccccc1F (centres undefined)	-1.1	nt	-0.7	4.4*	-0.8
CCCc1nc2ccc(C(=O)OC)cn2c1Cc1ccc(C)cc1	3.0	nt	0.6	-0.4	1.7
c1ccc(Nc2nc(-c3ccncc3)cs2)cc1	2.6	-0.3	-0.6	0.7	11.0*
COc1ccc(NC(=O)COC(=O)c2ccc(Cl)c(S(N)(=O)=O)c2)c([N+](=O)[O-])c1	0.4	5.0*	-1.3	1.6	-4.5
CCCn1c(C)cc(C(=O)Cn2nnc3ccccc3c2=O)c1C	3.5	1.0	0.2	3.2	11.8*
O=C(/C=C/c1ccccc1Cl)Nc1cccc(S(=O)(=O)NC2=NCCCCC2)c1	-3.5	-1.4	-1.4	0.1	2.4
Cc1cc(C(=O)CSc2nc3ccccc3[nH]2)c(C)n1C	5.5	0.5	1.1*	3.7*	10.9*
C[C@H]1[C@H](c2ccccc2)OC(O)([C@H](Cc2ccccc2)NC(=O)OC(C)(C)C)CN1C (some centres undefined)	-2.5	nt	-1.6	nt	-1.2
Cc1cc(-c2nnc(CCC(=O)NCc3ccc(F)c(F)c3)o2)no1	0.1	4.3*	1.9*	0.2	2.6
Cc1ccccc1S(=O)(=O)N1CCCc2nc(-c3ccc(Br)cc3)ccc21	0.2	nt	-1.2	-0.1	0.1
COc1cccc(NC(=O)c2ccccc2Oc2ccccc2)c1	-2.0	1.3	-1.2	-0.2	0.1
O=C(NCc1ccco1)/C(=C\C=C\c1ccccc1)NC(=O)c1ccco1	-0.8	7.4*	-0.7	-0.3	-2.7
Cc1ccc(C(=O)NC2=NCCS2)cc1	2.9	nt	0.1	2.8	9.4
COc1ccc2ccccc2c1/C=N/Nc1cccc(C(=O)O)c1	1.2	0.8	-0.1	0.4	2.7
O=C(COc1ccc(Cl)cc1Cl)Nc1ccc(C(=O)Nc2ccccc2C(=O)O)cc1	2.2	0.2	-0.4	4.3*	0.4
COc1ccc2ccccc2c1CN1CCN(C)CC1	-1.4	4.7*	-0.3	-0.3	-1.5
COC(=O)/C=C1\OC(C)c2ccccc21 (centres undefined)	3.2	nt	1.2*	0.6	-2.6
Cc1cc2c(SCC(=O)Nc3cccc(O)c3)ncnc2s1	6.4*	0.0	1.4*	1.2	2.4
O=C(COc1ncnc2ccccc12)c1ccc(Cl)cc1	1.5	0.2	-0.9	1.9	11.1*
N/C(=N\OC(=O)C1CCCCC1)c1ccccn1	2.0	0.0	-0.2	1.9	11.7*
c1ccc(OCc2nnc(-c3ccccc3)o2)cc1	0.5	1.3	-1.1	2.7	8.0
